# Assay results as given in the supplement of paper PMC10105736.
# Unmarked numbers belong to inactive results.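 The calls were made as follows: active = MAPPIT score above the 99th percentile of random reference set scores in the same batch; inactive = at or below it.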
# How the values were obtained:
# Assay in all cases: MAPPIT interaction score (arbitrary units); higher = stronger binary interaction signal, active = hit call of the paper
# [1] = molecular target: grp; settings: MAPPIT configuration: N-N; pair source set: DPIM
# [2] = molecular target: fon; settings: MAPPIT configuration: N-N; pair source set: Finley_Y2H
# [3] = molecular target: gukh; settings: MAPPIT configuration: N-C; pair source set: Lit-BM-16
# [4] = molecular target: mRpL39; settings: MAPPIT configuration: N-N; pair source set: DPIM
# [5] = molecular target: hid; settings: pair source set: RRS
# [6] = molecular target: gus; settings: MAPPIT configuration: N-N; pair source set: Finley_Y2H
# [7] = molecular target: glob1; settings: MAPPIT configuration: N-N
# [8] = molecular target: fwe; settings: MAPPIT configuration: N-C; pair source set: screen_4
# [9] = molecular target: fz; settings: MAPPIT configuration: N-C; pair source set: Lit-BM-16
# [10] = molecular target: htl; settings: MAPPIT configuration: N-N; pair source set: RRS
# [11] = molecular target: gsb-n; settings: MAPPIT configuration: N-N; pair source set: Finley_Y2H
# 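Also: HEK293T cells with Epo stimulation, STAT-responsive firefly luciferase reporter, fold induction versus unstimulated cells divided by the larger fold induction of two negative controls lacking either bait or prey.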
binder,measurement,setting,value
CG6724 (protein) MDVDNGEGQVQVHLKTKQEHYAVPDVPYAIDGTVTTVELNTFVNALLRQKDGSSDTDFDFLVFDEYLRGRLCDHLREKAISFEDAIEIEYVERFPAPEPQDCLLHDDWVSAVKARGKWILSGCYDNTLNLWTNKGKHILTISGHTAPIKAVDWISLDEETGRFVSTSQDQTAMLWQWNVGSNSVECVSVCKGHERGVDSVSVSPDGLRFATGSWDTMLKVWSAELDDAVEGSSKRMKESGVRTPKITLQGHRESVSAVQWMDATTLLTGSWDHTLKVWDLSLEGIKTEISTNKSIFDASYSKLNRLILTASADKNLRLYDPRTNQGSVVRNTYLGHNAWVQTVMWSTTEEFLFVSGAYDNQNKLWDCRSPKAPLYDLLGHGEKVLDIDWSNPKYIVSGGVDNTVRVFKSRKALAEEAETK,MAPPIT interaction score,[1],0.11
Slh (protein) MLTLRERQINAIKQMLNLNSQQPKALAAEPVWKILIYDRVGQDIISPIISIKELRELGVTLHVQLHSDRDSIPDVPAIYFCLPTDENLDRIQQDFSSGLYDVYHLNFLAPITRSKIENLAAAALHAGCVANIHRVYDQYVNFISLEDDFFILKHQQSDQLSYYAINRANTRDEEMEALMDSIVDSLFALFVTLGNVPIIRCPRNSAAEMVARKLEKKLRENLWDARANLFHMDATQAGGGVFSFQRPVLLLLDRNMDLATPLHHTWSYQALVHDVLDLGLNLVYVEDETASAGARKKPKACDLDRNDRFWMTHKGSPFPTVAEAIQEELESYRNSEEEIKRLKTSMGIEGESDIAFSLVNDTTARLTNAVNSLPQLMEKKRLIDMHTKIATAILNFIKARRLDSFFEIEEKVMSKQTLDRPLLDLLRDGEFGQAEDKLRLYIIYFICAQQLPESEQERLKEALQAAGCDLTALAYVQRWKGIMNRSPSISQATQYEGGGTKTVSMFTKLVSQGSSFVMEGVKNLVVKRHNLPVTKITEQVMECRSNAETDDYLYLDPKLLKGGEVLPKNRAPFQDAVVFMVGGGNYIEYQNLVDFIKQKQTSNVQRRIIYGASTLTNARQFLKELSALGGEIQSPTATS,MAPPIT interaction score,[2],-0.252
dlg1 (protein) MPVKKQEAHRALELLEDYHARLSEPQDRALRIAIERVIRIFKSRLFQALLDIQEFYELTLLDDSKSIQQKTAETLQIATKWEKDGQAVKIADFIKSSNLNRNCAYEFNNDASSNQTNQSALNQNPIANNVSAQAQAEALSRTFKSELEEILNQRMRIESDTENAKEPTVEQQQKQQQAQQRSSRSPQQQNPQQQQGSKSRSGSQTVNGDDSWLYEDIQLERGNSGLGFSIAGGTDNPHIGTDTSIYITKLISGGAAAADGRLSINDIIVSVNDVSVVDVPHASAVDALKKAGNVVKLHVKRKRGTATTPAAGSAAGDARDSAASGPKVIEIDLVKGGKGLGFSIAGGIGNQHIPGDNGIYVTKLMDGGAAQVDGRLSIGDKLIAVRTNGSEKNLENVTHELAVATLKSITDKVTLIIGKTQHLTTSASGGGGGGLSSGQQLSQSQSQLATSQSQSQVHQQQHATPMVNSQSTEPGSRYASTNVLAAVPPGTPRAVSTEDITREPRTITIQKGPQGLGFNIVGGEDGQGIYVSFILAGGPADLGSELKRGDQLLSVNNVNLTHATHEEAAQALKTSGGVVTLLAQYRPEEYNRFEARIQELKQQAALGAGGSGTLLRTTQKRSLYVRALFDYDPNRDDGLPSRGLPFKHGDILHVTNASDDEWWQARRVLGDNEDEQIGIVPSKRRWERKMRARDRSVKFQGHAAANNNLDKQSTLDRKKKNFTFSRKFPFMKSRDEKNEDGSDQEPFMLCYTQDDANAEGASEENVLSYEAVQRLSINYTRPVIILGPLKDRINDDLISEYPDKFGSCVPHTTRPKREYEVDGRDYHFVSSREQMERDIQNHLFIEAGQYNDNLYGTSVASVREVAEKGKHCILDVSGNAIKRLQVAQLYPVAVFIKPKSVDSVMEMNRRMTEEQAKKTYERAIKMEQEFGEYFTGVVQGDTIEEIYSKVKSMIWSQSGPTIWVPSKESL,MAPPIT interaction score,[3],1.68
same,MAPPIT interaction score,[4],0.743
sesB (protein) MGNISASITSQSKMGKDFDAVGFVKDFAAGGISAAVSKTAVAPIERVKLLLQVQHISKQISPDKQYKGMVDCFIRIPKEQGFSSFWRGNLANVIRYFPTQALNFAFKDKYKQVFLGGVDKNTQFWRYFAGNLASGGAAGATSLCFVYPLDFARTRLAADTGKGGQREFTGLGNCLTKIFKSDGIVGLYRGFGVSVQGIIIYRAAYFGFYDTARGMLPDPKNTPIYISWAIAQVVTTVAGIVSYPFDTVRRRMMMQSGRKATEVIYKNTLHCWATIAKQEGTGAFFKGAFSNILRGTGGAFVLVLYDEIKKVL,MAPPIT interaction score,[5]; MAPPIT configuration: N-C,0.0222
same,MAPPIT interaction score,[5]; MAPPIT configuration: N-N,-0.106
Sirt2 (protein) MDKVRRFFANTLHLGGSSDAKEEVKVEKVIPDLSFDGFAEHWRVHGFRKIVTMVGAGISTSAGIPDFRSPGSGLYSNLKKYELPHPTAIFDLDYFEKNPAPFFALAKELYPGSFIPTPAHYFIRLLNDKGLLQRHYTQNIDTLDRLTGLPEDKIIEAHGSFHTNHCIKCRKEYDMDWMKAEIFADRLPKCQKCQGVVKPDIVFFGENLPKRFYSSPEEDFQDCDLLIIMGTSLEVQPFASLVWRPGPRCIRLLINRDAVGQASCVLFMDPNTRSLLFDKPNNTRDVAFLGDCDAGVMALAKALGWDQELQQLITSERKKLSGSQNSEELQQGKEKPQSDPDKMTSGDRDKKDASL,MAPPIT interaction score,[6],-0.0617
MED6 (protein) MASRQMTNDHLRLSWHDTQMMATLSPQTVMDYFCRKSNPFYDHMCNNETVRMQRLGPEHLHNMIGLEYILLHVAEPILYVIRKQHRHNPSEATPIADYYIIGGTVYKAPDLANVINSRILNTVVNLQSAFEEASSYARYHPNKGYTWDFSSNKVFSDRSKSDKKDANSAKDENSGTLFQKQRVDMLLAELLRKFPPPIPPMLQNLQQPPPAGDDLNTARNASEMNNATGPLDIKTEGVDMKPPPEKKSK,MAPPIT interaction score,[7]; pair source set: Lit-BS-16,-0.386
eIF2gamma (protein) MATAEAQIGVNRNLQKQDLSNLDVSKLTPLSPEVISRQATINIGTIGHVAHGKSTVVKAISGVQTVRFKNELERNITIKLGYANAKIYKCDNPKCPRPASFVSDASSKDDSLPCTRLNCSGNFRLVRHVSFVDCPGHDILMATMLNGAAVMDAALLLIAGNESCPQPQTSEHLAAIEIMKLKQILILQNKIDLIKESQAKEQYEEITKFVQGTVAEGAPIIPISAQLKYNIDVLCEYIVNKIPVPPRDFNAPPRLIVIRSFDVNKPGCEVADLKGGVAGGSILSGVLKVGQEIEVRPGVVTKDSDGNITCRPIFSRIVSLFAEQNELQYAVPGGLIGVGTKIDPTLCRADRLVGQVLGAVGQLPDIYQELEISYYLLRRLLGVRTDGDKKGARVEKLQKNEILLVNIGSLSTGGRISATKGDLAKIVLTTPVCTEKGEKIALSRRVENHWRLIGWGQIFGGKTITPVLDSQVAKK,MAPPIT interaction score,[7]; pair source set: RRS,0.425
Arl8 (protein) MLALINRILEWFKSIFWKEEMELTLVGLQFSGKTTFVNVIASGQFAEDMIPTVGFNMRKITRGNVTIKVWDIGGQPRFRSMWERYCRGVNAIVYMVDAADLDKLEASRNELHSLLDKPQLAGIPVLVLGNKRDLPGALDETGLIERMNLSSIQDREICCYSISCKEKDNIDITLQWLIQHSKSQSR,MAPPIT interaction score,[8],3.21
Patj (protein) MHLSADISSALQQIEAVKKGIDESDDPKLQMQTAESLSTILGILQDPVFRTIVHVQDSLSELNAQLAQHPSMLPNDFDIDVAGNLVLSLNGGEVMYDFDEQRSSSHSHSAPGSPDKSGGVGEEPRPQSQNSKGAGVADLYATDYAQIQAIELVNDGTGLGFGIIGARNSGVIVKTILPGGVADKDGRLRSGDHILQIGDVNLHEMVSEQVAAVLRQSGTHVRLVVARPVEQSVPTPQYALEPGTAVVPTRVLVDPAELERYLISTGYPEIFGESSTASTPQTTTEDDRFVYRGETSMLIDPNIDLEELLALPETEKLQVELKKDANGLGITIAGYVCEKEELSGIFVKSVSPGSAADLSGRIRVNDRIIEVDGQSLQGYSNHQAVELLKKSGQVVNLRLERYLRGPKFEQLQQAIAANDKLPSSAPGTPSRAPMPTPVATTSSATTTPSRSITRELEEEALPAPEAFMTTPPSVTTMTTTTLSSFGAGKQLVAVRDSLDGSTKIIPTEVVPLADKTEAKNSGVITRHKYYTDPELSDDAETEIIRKWQKIVGSDVEVIVAQIKKFAVGGLGISLEGTVDVEGGREVRPHHYIRSILPDGPVGVNGVLRSGDELLEVNGERLLGMNHLEVVAILKELPLDVRMVCGRNRNSSLLPFSDDTLKKLSNNFENLLPATDRLVKAKSDGSLATAGSVADGDSVAAAAASFSKLKSRSLEPLTGLAMWSSQPQIIELVKGDRGLGFSILDYQDPLDPNDTLIVIRSLVPGGVAQLDGRLIPGDRLLFVNSINLENASLDQAVQALKGASKGVVRIGVAKPLPMTDNSLKACSNASTTSEETLDAQPSPPALPTVAPPAMPPSASMGAEPDLIPDWRN,MAPPIT interaction score,[9],2.4
Uba5 (protein) MSHAIDELQAIIADLKTELETEPKSSGGVASNSRLARDRIDRMSAEVVDSNPYSRLMALQRMNIVKDYERIRYKAVAIVGVGGVGSVTADMLTRCGIGKLILFDYDKVELANMNRLFFTPDQAGLSKVAAAAATLSFINPDVEIETHNYNITTVENFDRFLDTISQGGRIAGQPVDLVLSCVDNFEARMAINAACNERNLNWFESGVSENAVSGHIQFIRPGDTACFACAPPLVVAENIDEKTLKREGVCAASLPTTMGITAGFLVQNALKYLLNFGEVSDYLGYNALSDFFPKMTLKPNPQCDDRNCLVRQKEFQARPKPVLIEEKAVSEEPLHATNEWGIELVAEDAPESNTTPAETPVMGEGLRLAYEAPEKSSETSEETVSAATADETSLEDLMAQMKSM,MAPPIT interaction score,[10],0.0658
slp2 (protein) MVKIEEGLPSSEISAHSLHFQHHHHPLPPTTHHSALQSPHPVGLNLTNLMKMARTPHLKSSFSINSILPETVEHHDEDEEEDVEKKSPAKFPPNHNNNNLNTTNWGSPEDHEAESDPESDLDVTSMSPAPVANPNESDPDEVDEEFVEEDIECDGETTDGDAENKSNDGKPVKDKKGNEKPPYSYNALIMMAIRQSSEKRLTLNGIYEYIMTNHPYYRDNKQGWQNSIRHNLSLNKCFVKVPRHYDDPGKGNYWMLDPSAEDVFIGGSTGKLRRRTTAASRSRLAAFKRSLIGPMFPGLAAYPQFGQFLTYPPTAPSLLASMYQRYNPFAPKGGPGHPGLPPGLPGLPGPPGPQGPPGPPPPPFVAPPTSSELYQRLQYQQLLHQHAAAAALAAHQRQLSVAAASAASQPPPTHHHPHLAVGQAPLSPGGDSPGPSPQPLHKPVTVVSRNS,MAPPIT interaction score,[11],-0.371
